# PubChem BioAssay (NCI)
# “And” between values parts separate entries of the source, which are not always exact repeats. Equal values may be shown once. The panel holds about 83,000 compounds, 20% with a hit somewhere; the sample as a whole holds those more often.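 Assay: single dose, 48 h. Readout: percent growth (0 = no net growth; negative = cell death). Active: <10.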 Unmarked numbers belong to inactive results. The source made the active and inactive calls.
# System: MDA-MB-468 breast
# Assay: NCI-60 one-dose screen, 48 h (100 = growth as untreated, 0 = no growth, -100 = all killed)
# Details: 10 µM unless noted
row,Structure (SMILES),growth
1,COc1ccc(/C=C(\c2cc(OC)c(OC)c(OC)c2)c2nnc(-c3cccs3)o2)cc1,77.7%
2,CCCN1C2CCC1/C(=C\c1ccc(OC)cc1)C(=O)/C2=C/c1ccc(OC)cc1,55.9%
3,CN(c1ncccc1CNc1nc(Nc2ccc3c(c2)CC(=O)N3)ncc1C(F)(F)F)S(C)(=O)=O,-44.5% (active)
4,c1cn2cc(-c3ccc4ncn(C5CCCCC5)c4c3)nc(-c3ccc4c(c3)ncn4C3CCCCC3)c2n1,-20.2% (active)
5,CCCCCCCC/C=C\CCCCCCCC(=O)OCCCCCC,95.8%
6,COc1cc2c(c(OC)c1OC)-c1ccc(OC)c(=O)cc1[C@@H](NC(C)=O)CC2,-8.64% (active) and -2.19% (active)
7,FC(F)(F)c1ccc(-c2cn3nc(-c4c[nH]c5ccc(Br)cc45)sc3n2)cc1,103%
8,CC#Cc1nc(Nc2cc(C)[nH]n2)c2ccccc2n1,1.44% [100 µM] (active)
9,CCCCN1CCN(c2ccc3nc(-c4ccc5nc(-c6ccc(OCC)cc6)[nH]c5c4)[nH]c3c2)CC1,67.3%
10,Cc1ccc(-c2nc(N3CCCNCC3)c3oc(-c4ccc(C)cc4)nc3n2)cc1,5.4% (active)
11,O=C(N/N=C/c1ccccc1)N/N=C/c1ccccc1,108% and 96.4%
12,CC(O)Cn1cnc2c1c(=O)n(C)c(=O)n2C (stereo not given),78.5%
13,O=C1NC(=O)/C(=C/C=C/c2ccccc2)S1,63.3%
14,O=C(Nc1ccc(F)cc1)Nc1ccc(CCO)cc1,105%
15,Cc1c(CN2CCN(C(=O)[C@H](C)O)CC2)sc2c(N3CCOCC3)nc(-c3cnc(N)nc3)nc12,-49.6% (active)
16,COc1cc(/C=C2\CCCC3C2=Nc2ccccc2NC3c2cc(OC)c(OC)c(OC)c2)cc(OC)c1OC (stereo not given),-6.85% (active)
17,O=C(/C=C\c1ccco1)/C=C/c1ccco1,102%
18,Cc1cc(N2CCOCC2)nc(NCc2cc(Nc3ccnc4cc(Cl)ccc34)ccc2F)n1,-71.9% (active)
19,O=C1C=C(Nc2cccc(Br)c2)c2ccccc2C1=O,90.2%
20,CCc1oc2ccccc2c1C(=O)c1cc(Br)c(O)c(Br)c1,6.28% (active)

row,Structure (SMILES),growth
1,O=C(Nc1cccc(C2=NCCN2)c1)c1ccc(OCCCOc2ccc(C(=O)Nc3cccc(C4=NCCN4)c3)cc2)cc1,-24.4% (active)
2,Cc1ccsc1C(NC(=O)c1ccccc1)c1cc(Cl)c2cccnc2c1O (stereo not given),4.52% (active)
3,O=[N+]([O-])c1ccc(NC(=S)NNC(=S)Nc2ccc(F)cc2)cc1,74.6%
4,Cn1ccnc1C(=O)/C=C/c1ccc(CC(=O)Nc2ccc(Cl)cc2)cc1,-15.4% (active)
5,CCC(=O)Oc1cc(Cl)c(Cl)cc1Cl,113%
6,NC1=C(Cl)C(=O)c2ccc(S(N)(=O)=O)cc2C1=O,-92.4% (active)
7,CCC(C)[C@@H]1NC(=O)[C@@H]2CCCN2C(=O)[C@H](Cc2ccccc2)NC(=O)[C@@H]2CCCN2C(=O)[C@H](Cc2ccccc2)NC(=O)[C@@H]2CCCN2C(=O)[C@H](Cc2ccccc2)NC1=O (stereo not given in full),116%
8,COc1ccc(-c2nc(-c3ccccc3)c(-c3ccccc3)n2C2CC2)cc1OC1CCCCC1,58.8%
9,Cc1nn(-c2ccccc2)c2c1C(c1ccc([N+](=O)[O-])cc1)C(C#N)=C(N)O2 (stereo not given),108%
10,COc1ccc2c(c1)cn1c3ccc(O)cc3[nH]c(=O)c21,-6.77% (active)
11,COc1ccc(Nc2nc(N/N=C/c3ccc(O)cc3)nc(Nc3ccc([N+](=O)[O-])cc3)n2)cc1,117%
12,Fc1cc(-c2cnc3nonc3n2)c(Cl)cc1Cl,61.8%
13,CCCCCCCCCCCCCCCCCCNC(=O)[C@H]1CSC(c2ccc(F)c(OC)c2)N1 (stereo not given in full),44.1%
14,CCN1CCN(Cc2ccc(Cc3ncc(F)c(-c4cc(F)c5nc(C)n(C(C)C)c5c4)n3)nc2)CC1,80.6%
15,O=C(Nc1cc(Cl)ccc1O)c1ccccc1Nc1ccnc(C(F)(F)F)c1,12.7%
16,O=S(=O)(O)c1cc(O)c2c(N=Cc3ccccc3O)c(S(=O)(=O)O)ccc2c1,101%
17,COc1ccc(/C=C2\CCCC3=C2N=C2SC(C)=NN2C3c2ccc(OC)c(OC)c2)cc1OC (stereo not given),12.1%
18,N#CSc1c[nH]c2ccc(/C=C/C(=O)/C=C(/C=C/c3ccc4[nH]cc(SC#N)c4c3)OB(F)F)cc12,-49% (active)
19,COc1ccc2c(c1)cn1c3ccc(OC)cc3[nH]c(=O)c21,-12% (active)
20,C=CC(CC(c1ccccc1)(c1ccccc1)c1ccccc1)N(CC)CC (stereo not given),30.5%
